Screen size: about 5,500 compounds; about 2,000 (36%) were called active. Another 18% or so got no clear call; they are omitted. Cut-off read from the data, not from the text of the source: active = normalized growth mostly below about 0.91 (no sharp cut-off); inconclusive = no clear call, values can overlap the other calls; inactive = mostly above about 0.92. This is one part of the list.
Test: chemical genetic growth profiling, strain panel (AID 1159580);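 note: tested at 20 µM; growth read once vehicle control cultures reached saturation at 30 °C; 1 = growth at the plate median or of vehicle wells; lower values mean less growth of the strain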
Conditions: growth OD
[1] = S. cerevisiae deletion strains, locus YHR030C, strain SLT2, stronger effect = lower value
[2] = S. cerevisiae deletion strains, locus YHR079C, strain IRE1, stronger effect = lower value
[3] = S. cerevisiae deletion strains, locus YJL095W, strain BCK1, stronger effect = lower value
[4] = S. cerevisiae deletion strains, locus YJR066W, strain TOR1, stronger effect = lower value
[5] = S. cerevisiae deletion strains, locus YLR113W, strain HOG1, stronger effect = lower value
[6] = S. cerevisiae deletion strains, locus YNL183C, strain NPR1, stronger effect = lower value
[7] = S. cerevisiae deletion strains, locus YOR231W, strain MKK1, stronger effect = lower value
[8] = S. cerevisiae deletion strains, locus YPL256C, strain CLN2, stronger effect = lower value
[9] = S. cerevisiae deletion strains, locus YAL013W, strain DEP1, stronger effect = lower value
[10] = S. cerevisiae deletion strains, locus YBR229C, strain ROT2, stronger effect = lower value
[11] = S. cerevisiae deletion strains, locus YCL061C, strain MRC1, stronger effect = lower value
[12] = S. cerevisiae deletion strains, locus YDL101C, strain DUN1, stronger effect = lower value
[13] = S. cerevisiae deletion strains, locus YDR150W, strain NUM1, stronger effect = lower value
[14] = S. cerevisiae deletion strains, locus YEL061C, strain CIN8, stronger effect = lower value
[15] = S. cerevisiae deletion strains, locus YGR078C, strain PAC10, stronger effect = lower value
[16] = S. cerevisiae deletion strains, locus YHR087W, strain rtc3, stronger effect = lower value
[17] = S. cerevisiae deletion strains, locus YJR043C, strain POL32, stronger effect = lower value
[18] = S. cerevisiae deletion strains, locus YJR075W, strain HOC1, stronger effect = lower value
[19] = S. cerevisiae deletion strains, locus YLR039C, strain RIC1, stronger effect = lower value
[20] = S. cerevisiae deletion strains, locus YLR058C, strain SHM2 (second series), stronger effect = lower value
[21] = S. cerevisiae deletion strains, locus YLR085C, strain ARP6, stronger effect = lower value
[22] = S. cerevisiae deletion strains, locus YLR262C, strain YPT6, stronger effect = lower value
[23] = S. cerevisiae deletion strains, locus YML094W, strain GIM5, stronger effect = lower value
[24] = S. cerevisiae deletion strains, locus YMR219W, strain ESC1, stronger effect = lower value
[25] = S. cerevisiae deletion strains, locus YMR263W, strain SAP30, stronger effect = lower value
[26] = S. cerevisiae deletion strains, locus YNL153C, strain GIM3, stronger effect = lower value
[27] = S. cerevisiae deletion strains, locus YNL298W, strain CLA4 (second series), stronger effect = lower value
[28] = S. cerevisiae deletion strains, locus YNL322C, strain KRE1, stronger effect = lower value
[29] = S. cerevisiae deletion strains, locus YNR030W, strain Alg12, stronger effect = lower value
[30] = S. cerevisiae deletion strains, locus YPL055C, strain LGE1, stronger effect = lower value
[31] = S. cerevisiae deletion strains, locus YPL241C, strain CIN2, stronger effect = lower value
[32] = S. cerevisiae deletion strains, locus YPR135W, strain CTF4, stronger effect = lower value
[33] = S. cerevisiae deletion strains, locus YAR019C, strain CDC15, stronger effect = lower value
[34] = S. cerevisiae deletion strains, locus YBL105C, strain PKC1, stronger effect = lower value
[35] = S. cerevisiae deletion strains, locus YBR135W, strain CKS1, stronger effect = lower value
[36] = S. cerevisiae deletion strains, locus YBR136W, strain MEC1, stronger effect = lower value
[37] = S. cerevisiae deletion strains, locus YBR160W, strain CDC28, stronger effect = lower value
[38] = S. cerevisiae deletion strains, locus YDL017W, strain CDC7, stronger effect = lower value
[39] = S. cerevisiae deletion strains, locus YDL028C, strain MPS1, stronger effect = lower value
[40] = S. cerevisiae deletion strains, locus YDL108W, strain KIN28, stronger effect = lower value
[41] = S. cerevisiae deletion strains, locus YDL132W, strain cdc53, stronger effect = lower value
[42] = S. cerevisiae deletion strains, locus YDL214C, strain PRR2, stronger effect = lower value
[43] = S. cerevisiae deletion strains, locus YDR052C, strain DBF4, stronger effect = lower value
[44] = S. cerevisiae deletion strains, locus YDR054C, strain cdc34, stronger effect = lower value
[45] = S. cerevisiae deletion strains, locus YDR226W, strain ADK1, stronger effect = lower value
[46] = S. cerevisiae deletion strains, locus YDR477W, strain SNF1, stronger effect = lower value
[47] = S. cerevisiae deletion strains, locus YER123W, strain YCK3, stronger effect = lower value
[48] = S. cerevisiae deletion strains, locus YER133W, strain GLC7, stronger effect = lower value
[49] = S. cerevisiae deletion strains, locus YFL009W, strain cdc4, stronger effect = lower value
[50] = S. cerevisiae deletion strains, locus YFL029C, strain CAK1, stronger effect = lower value
[51] = S. cerevisiae deletion strains, locus YFR003C, strain YPI1, stronger effect = lower value
[52] = S. cerevisiae deletion strains, locus YFR019W, strain FAB1, stronger effect = lower value
[53] = S. cerevisiae deletion strains, locus YFR028C, strain CDC14, stronger effect = lower value
[54] = S. cerevisiae deletion strains, locus YGR040W, strain KSS1, stronger effect = lower value
[55] = S. cerevisiae deletion strains, locus YGR052W, strain FMP48, stronger effect = lower value
[56] = S. cerevisiae deletion strains, locus YGR092W, strain DBF2, stronger effect = lower value
[57] = S. cerevisiae deletion strains, locus YHR082C, strain KSP1, stronger effect = lower value
[58] = S. cerevisiae deletion strains, locus YHR205W, strain SCH9, stronger effect = lower value
[59] = S. cerevisiae deletion strains, locus YIL147C, strain SLN1, stronger effect = lower value
[60] = S. cerevisiae deletion strains, locus YJL128C, strain PBS2, stronger effect = lower value
[61] = S. cerevisiae deletion strains, locus YJL157C, strain FAR1, stronger effect = lower value
[62] = S. cerevisiae deletion strains, locus YJR016C, strain ILV3, stronger effect = lower value
[63] = S. cerevisiae deletion strains, locus YJR066W, strain TOR1 (second series), stronger effect = lower value
[64] = S. cerevisiae deletion strains, locus YKL048C, strain ELM1, stronger effect = lower value
[65] = S. cerevisiae deletion strains, locus YKL067W, strain YNK1, stronger effect = lower value
[66] = S. cerevisiae deletion strains, locus YKL101W, strain HSL1, stronger effect = lower value
[67] = S. cerevisiae deletion strains, locus YKL193C, strain SDS22, stronger effect = lower value
[68] = S. cerevisiae deletion strains, locus YKL203C, strain TOR2, stronger effect = lower value
[69] = S. cerevisiae deletion strains, locus YLR133W, strain CKI1, stronger effect = lower value
[70] = S. cerevisiae deletion strains, locus YLR403W, strain SFP1, stronger effect = lower value
[71] = S. cerevisiae deletion strains, locus YML070W, strain DAK1, stronger effect = lower value
[72] = S. cerevisiae deletion strains, locus YMR001C, strain CDC5, stronger effect = lower value
[73] = S. cerevisiae deletion strains, locus YMR205C, strain PFK2 (second series), stronger effect = lower value
[74] = S. cerevisiae deletion strains, locus YMR277W, strain FCP1, stronger effect = lower value
[75] = S. cerevisiae deletion strains, locus YNL006W, strain LST8, stronger effect = lower value
[76] = S. cerevisiae deletion strains, locus YNL020C, strain ARK1, stronger effect = lower value
[77] = S. cerevisiae deletion strains, locus YNL161W, strain CBK1, stronger effect = lower value
[78] = S. cerevisiae deletion strains, locus YNL207W, strain RIO2, stronger effect = lower value
[79] = S. cerevisiae deletion strains, locus YNL222W, strain SSU72, stronger effect = lower value
[80] = S. cerevisiae deletion strains, locus YNL307C, strain MCK1 (second series), stronger effect = lower value
[81] = S. cerevisiae deletion strains, locus YOL078W, strain AVO1, stronger effect = lower value
[82] = S. cerevisiae deletion strains, locus YOL136C, strain PFK27, stronger effect = lower value
[83] = S. cerevisiae deletion strains, locus YOR061W, strain CKA2, stronger effect = lower value
[84] = S. cerevisiae deletion strains, locus YOR119C, strain RIO1, stronger effect = lower value
[85] = S. cerevisiae deletion strains, locus YOR329C, strain SCD5, stronger effect = lower value
[86] = S. cerevisiae deletion strains, locus YPL031C, strain PHO85, stronger effect = lower value
[87] = S. cerevisiae deletion strains, locus YPL153C, strain RAD53, stronger effect = lower value
[88] = S. cerevisiae deletion strains, locus YPL204W, strain HRR25, stronger effect = lower value
[89] = S. cerevisiae deletion strains, locus YPL209C, strain IPL1, stronger effect = lower value
[90] = S. cerevisiae deletion strains, locus YPR025C, strain CCL1, stronger effect = lower value
[91] = S. cerevisiae deletion strains, locus YPR106W, strain ISR1, stronger effect = lower value
[92] = S. cerevisiae deletion strains, locus YPR111W, strain DBF20, stronger effect = lower value
[93] = S. cerevisiae deletion strains, strain NNK1, stronger effect = lower value
[94] = S. cerevisiae deletion strains, strain TSCII, stronger effect = lower value

Measured: normalized growth

C[n+]1ccccc1/C=N\O
inactive: [1] 0.981 | [2] 0.987 | [3] 0.996 | [4] 0.932 | [5] 0.997 | [6] 0.934 | [7] 1 | [8] 0.974

CN1C(=O)CN=C(c2ccccc2)c2ccccc21
inactive: [9] 1.01 | [10] 0.997 | [11] 0.999 | [12] 0.995 | [13] 0.86 | [14] 1 | [15] 1 | [1] 1.03 | [16] 0.995 | [17] 1.01 | [18] 0.994 | S. cerevisiae deletion strains, locus YKL190W, strain CNB1, stronger effect = lower value 1 | [19] 1.02 | [20] 1.01 | [21] 1.02 | [22] 1.01 | [23] 1 | [24] 1 | [25] 0.981 | S. cerevisiae deletion strains, locus YMR307W, strain GAS1, stronger effect = lower value 1.02 | [26] 1 | [27] 1.01 | [28] 0.991 | [29] 1.02 | [30] 0.854 | [31] 1.05 | [32] 0.979

Cc1cc(SCc2[nH]nc3oc(=O)cc(C)c23)c(Cl)cc1Cl
inactive: [33] 0.979 | [34] 0.993 | [35] 0.984 | [36] 0.987 | [37] 0.986 | [38] 0.988 | [39] 0.991 | [12] 0.989 | [40] 0.98 | [41] 0.987 | [42] 1.01 | [43] 0.981 | [44] 0.983 | [45] 0.972 | [46] 1.01 | [47] 0.993 | [48] 1.03 | [49] 0.984 | [50] 0.979 | [51] 0.994 | [52] 0.995 | [53] 0.99 | [54] 1.01 | [55] 1.03 | [56] 0.973 | [1] 1.1 | [2] 0.992 | [57] 1.13 | [58] 0.968 | [59] 0.979 | [3] 0.947 | [60] 0.933 | [61] 1 | [62] 0.994 | [63] 0.983 | [4] 1.05 | [64] 0.993 | [65] 1.01 | [66] 1.01 | [67] 0.982 | [68] 1.04 | [5] 1 | [69] 0.998 | [70] 0.996 | [71] 1.02 | [72] 0.99 | [73] 1.03 | [74] 0.981 | [75] 0.984 | [76] 0.981 | [77] 1.01 | [6] 1.05 | [78] 0.986 | [79] 0.979 | [80] 0.994 | [81] 0.998 | [82] 1.01 | [83] 0.973 | [84] 1.08 | [7] 0.985 | [85] 0.989 | [86] 0.988 | [87] 0.987 | [88] 0.97 | [89] 0.991 | [8] 1.08 | [90] 0.99 | [91] 1 | [92] 0.974 | [93] 0.985 | [94] 0.98

O=C(Oc1cc(Cl)c(Cl)cc1Cl)C1c2ccccc2Oc2ccccc21
active: [1] 0.75 | [5] 0.758 | [8] 0.821
inactive: [33] 0.953 | [34] 0.943 | [35] 0.944 | [36] 0.937 | [37] 0.94 | [38] 0.937 | [39] 0.943 | [12] 0.945 | [40] 0.941 | [41] 0.934 | [42] 0.95 | [43] 0.96 | [44] 0.927 | [45] 0.963 | [46] 0.912 | [47] 0.961 | [48] 0.982 | [49] 0.933 | [50] 0.95 | [51] 0.941 | [52] 0.996 | [53] 0.949 | [54] 0.907 | [55] 0.924 | [56] 0.655 | [2] 0.829 | [57] 0.976 | [58] 0.924 | [59] 0.936 | [3] 0.862 | [60] 0.887 | [61] 0.979 | [62] 0.945 | [63] 0.865 | [4] 0.93 | [64] 0.883 | [65] 0.951 | [66] 0.9 | [67] 0.958 | [68] 0.958 | [69] 0.981 | [70] 0.957 | [71] 0.962 | [72] 0.951 | [73] 0.971 | [74] 0.96 | [75] 0.945 | [76] 0.986 | [77] 0.94 | [6] 0.884 | [78] 0.925 | [79] 0.942 | [80] 0.9 | [81] 0.959 | [82] 0.976 | [83] 0.995 | [84] 0.988 | [7] 0.856 | [85] 0.943 | [86] 0.903 | [87] 0.904 | [88] 0.867 | [89] 0.938 | [90] 0.939 | [91] 0.931 | [92] 0.901 | [93] 0.927 | [94] 0.944

O=C(O)C1c2ccccc2Oc2ccccc21
inactive: [9] 0.999 | [10] 0.993 | [11] 0.99 | [12] 1 | S. cerevisiae deletion strains, locus YDL134C, strain PPH21, stronger effect = lower value 1 | [13] 0.962 | [14] 0.996 | [15] 0.984 | [1] 0.987 | [16] 0.971 | S. cerevisiae deletion strains, locus YJL187C, strain SWE1, stronger effect = lower value 0.992 | [17] 1 | [18] 0.975 | [19] 0.984 | [20] 0.998 | [21] 0.969 | [22] 1 | [23] 1.03 | [24] 0.989 | [25] 1.01 | S. cerevisiae deletion strains, locus YNL128W, strain TEP1, stronger effect = lower value 1.01 | [26] 0.983 | [27] 0.993 | [28] 0.976 | [29] 1.01 | [30] 0.964 | [31] 0.971 | [32] 1.03 | S. cerevisiae strains, strain wild type, stronger effect = lower value 1.01
